About 79,000 compounds went through this panel and 15% of them were active in at least one assay; those are over-represented in the sample as a whole. A number with no mark means an inactive call. The source made the active and inactive calls. No stated cut-off is given here; in the data, active means growth inhibition above about 70%; inactive means the rest.
How the values were obtained:
[1] = NCI Yeast Anticancer Drug Screen. Data for the rad50 strain (AID 155);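 further: 0% = growth of vehicle-only cultures of the same strain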; conditions: S. cerevisiae rad50 strain growth inhibition, hits give high values
Procedure, shortened: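 A DNA repair-deficient yeast mutant serves as the test organism; compound-induced growth inhibition is calculated against vehicle-treated cells.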

[2] = NCI Yeast Anticancer Drug Screen. Data for the mec2-1 strain (AID 157); conditions: S. cerevisiae mec2-1 strain, hits give high values
Procedure, shortened: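 Compounds were applied to mec2-1 yeast cells. Their growth was then compared with that of vehicle-treated cultures to give growth inhibition.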

[3] = NCI Yeast Anticancer Drug Screen. Data for the sgs1 mgt1 strain (AID 161);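 further: 0% = growth of cultures given vehicle only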; conditions: S. cerevisiae sgs1 mgt1 strain, hits give high values
Procedure, shortened: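 Yeast cells carrying a defined DNA-repair defect were exposed to test compounds. Growth inhibition was measured relative to vehicle-treated controls.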

[4] = NCI Yeast Anticancer Drug Screen. Data for the cln2 rad14 strain (AID 165);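 further: 0% = growth equal to vehicle treated cultures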; conditions: S. cerevisiae cln2 rad14 strain, hits give high values
Procedure, shortened: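 Strain: cln2 rad14 yeast, altered in cell cycle control and DNA damage repair. Read-out: growth inhibition vs vehicle.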

[5] = NCI Yeast Anticancer Drug Screen. Data for the bub3 strain (AID 167); conditions: S. cerevisiae bub3 mutant strain, hits give high values
Procedure, shortened: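 Inhibition values come from growth of compound-treated mutant yeast normalised to vehicle-treated controls.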

[6] = NCI Yeast Anticancer Drug Screen. Data for the mlh1 rad18 strain (AID 175); conditions: S. cerevisiae mlh1 rad18 strain growth inhibition, hits give high values
Procedure, shortened: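 A repair-deficient yeast strain is exposed to test compound, and growth is scored relative to vehicle-treated controls.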

[7] = at 5.0 µM (retest, dose inferred, filed as 0.5)
[8] = at 50.0 µM (retest, dose inferred, filed as 5.0)

SMILES	growth inhibition [1, 7]	growth inhibition [1, 8]	growth inhibition ([1]; at 50.0 µM)	growth inhibition [2, 7]	growth inhibition [2, 8]	growth inhibition ([2]; at 50.0 µM)	growth inhibition [3, 7]	growth inhibition [3, 8]	growth inhibition ([3]; at 50.0 µM)	growth inhibition [4, 7]	growth inhibition [4, 8]	growth inhibition ([4]; at 50.0 µM)	growth inhibition [5, 7]	growth inhibition [5, 8]	growth inhibition ([5]; at 50.0 µM)	growth inhibition [6, 7]	growth inhibition [6, 8]	growth inhibition ([6]; at 50.0 µM)
CC/C(=C(/CC)c1ccc(O)cc1)c1ccc(O)cc1	16%	99% (active)	99% (active)	6%	99% (active)	98.8% (active)	5%	100% (active)	99.1% (active)	39%	99% (active)	98% (active)	22%	63%	99.5% (active)	13%	97% (active)	99.2% (active)
CCC(=O)c1cc([N+](=O)[O-])c(Br)s1	99% (active)	99% (active)	99.7% (active)	99% (active)	100% (active)	99.6% (active)	100% (active)	100% (active)	99.6% (active)	99% (active)	99% (active)	98.8% (active)	100% (active)	99% (active)	99.5% (active)	99% (active)	99% (active)	99.5% (active)
Cc1cc(N/N=C/c2ccccn2)nc2ccccc12	20%	94% (active)	88.7% (active)	7%	95% (active)	92.3% (active)	21%	95% (active)	89.8% (active)	22%	93% (active)	83.9% (active)	8%	98% (active)	85.7% (active)	11%	95% (active)	90% (active)
COC(=O)c1ccc(=O)c2nc3/c(=C/O)c(O)cc(=O)c3[nH]c12	98% (active)	92% (active)	90% (active)	99% (active)	94% (active)	92.1% (active)	99% (active)	97% (active)	91.2% (active)	96% (active)	96% (active)	89.3% (active)	99% (active)	96% (active)	89.5% (active)	99% (active)	95% (active)	39.5%
Cc1c2c(c(C)c3c[n+](C)ccc13)Oc1ccccc1O2	18%	24%	25.4%	12%	19%	61.6%	11%	21%	80.5% (active)	17%	20%	62.1%	28%	31%	85.6% (active)	24%	15%	-20.6%
S=C(SSC(=S)N1CCOCC1)N1CCOCC1	97% (active)	99% (active)	99.3% (active)	99% (active)	100% (active)	99.6% (active)	99% (active)	99% (active)	99.2% (active)	61%	99% (active)	99% (active)	98% (active)	99% (active)	99.5% (active)	98% (active)	99% (active)	99.5% (active)
CC(C)(C)c1ccc(O)c(Br)c1	0%	-4%	90.9% (active)	-38%	5%	79.8% (active)	0%	2%	83.8% (active)	1%	-4%	35.5%	31%	-4%	42.6%	1%	8%	86.8% (active)
CN(C)CC(C)(CN(C)C)C(=O)/C=C/c1c(Cl)cccc1Cl	5%	84% (active)	85% (active)	-2%	73% (active)	93.7% (active)	1%	93% (active)	77.4% (active)	3%	56%	18.9%	4%	87% (active)	81% (active)	7%	93% (active)	91.5% (active)
O=C1/C(=C/c2ccccn2)CCc2ccccc21	30%	94% (active)	84.7% (active)	17%	95% (active)	89.5% (active)	11%	85% (active)	83.4% (active)	32%	92% (active)	46.2%	-8%	98% (active)	89.4% (active)	-15%	97% (active)	84.2% (active)
COC(=O)[C@]1(C)CCC[C@@]2(C)[C@@H]3C[C@@H]4[C@H]5C[C@@]3(CC[C@@H]21)C[C@@]45C	31%	99% (active)	92.2% (active)	28%	99% (active)	93.5% (active)	34%	99% (active)	93.7% (active)	31%	99% (active)	92.3% (active)	32%	100% (active)	92.2% (active)	37%	99% (active)	86.8% (active)

From PubChem BioAssay (NCI)
